What all share (assay): PBM binding z-score (relative to random genomic background probes); higher = stronger binding; sequences stand for … in GC…GCGATTGACAGCGTAGAATGAAGG
For assay [1], the system named is FXR:RXRa (NR concentration 270 nM, RXRa partner concentration 90 nM). In outline: (§1)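 On custom Agilent 4×180K arrays, double-stranded probes with 34-nt variable regions carried direct-repeat seeds, single-nucleotide variants, half-site ablations or random human genomic background. Ligand-free nuclear receptor dimers were applied for 1 h, and binding was read with antibodies against each partner (one per run). Binding z-scores come from regression-normalized fluorescence, with the random background probes as reference.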

Assay [2] relates to LXRa:RXRa (NR concentration 270 nM, RXRa partner concentration 90 nM). In outline:
as §1

The subject of assay [3] is LXRa homodimer (NR concentration 270 nM). The essentials:
as §1

In assay [4] the test system is LXRb:RXRa (NR concentration 270 nM, RXRa partner concentration 90 nM). In outline: as §1
Assay [5] has as its system LXRb homodimer (NR concentration 270 nM). In outline: as §1
The test system of assay [6] is PPARa:RXRa (NR concentration 270 nM, RXRa partner concentration 90 nM). In outline:
as §1

Assay [7] has as its system PPARg:RXRa (NR concentration 180 nM, RXRa partner concentration 90 nM). The essentials:
as §1

Assay [8] has as its system PPARg:RXRa 270nM:90nM, anti-RXR (NR concentration 270 nM, RXRa partner concentration 90 nM). In outline: as §1
Assay [9] relates to PPARg:RXRa 30nM:10nM, anti-RXR (NR concentration 30 nM, RXRa partner concentration 10 nM). The essentials:
as §1

Assay [10] deals with PPARg:RXRa 90nM:30nM, anti-RXR (NR concentration 90 nM, RXRa partner concentration 30 nM). In outline:
as §1

Take GCAGACTGGTGAAACGCAGGTAACTCAGGGTGGC: the PBM binding z-score is -0.987 in assay [1]; -0.932 in assay [2]; -0.841 in assay [3]; -1.19 in assay [4]; -1.45 in [5]; -1.12 in [6]. The PBM binding z-score in [7] was -0.00355; in [8], -0.98; in [9], -0.852; in [10], -1.12.
In the case of AGAACGGGGGCAATGAGTTGATAGCACGGGTGGC, the PBM binding z-score in assay [1] is 2.35; in assay [2], 2.45; in [3], 0.461; in assay [4], 4.18; in [5] it was 6.07; in assay [6], 3.66. In addition, the PBM binding z-score in assay [7] came to 2.98; in assay [8], 4.15; in [9], 2.33; in [10], 3.26.
In the case of GCTATTGGTTGAAAGGGCAACCGAATGATTCTCG, the PBM binding z-score in assay [1] is 0.353; in assay [2] it was 0.664; in assay [3], -0.156; in assay [4] it was 0.954; in assay [5], -0.225; in [6], 2.36. The PBM binding z-score in [7] stood at 2.29; in assay [8], 4.34; in assay [9] it was 1.94; in assay [10] it was 4.37.
In the case of CCTCACGGGTCACTCCAGGTTATAGCATCGGAGT, the PBM binding z-score in assay [1] turned out to be 4.64; in [2] it was 7.34; in assay [3] it was 1.76; in assay [4], 5.28; in assay [5], 0.129; in assay [6], 4.16. The PBM binding z-score is 2.19 in [7], 2.85 in assay [8], 0.902 in assay [9] and 1.92 in assay [10].
For CCTAGTTGGTCAGGAGCTCACACACCGGATATGA, the PBM binding z-score is -0.0186 in assay [1]; -0.0451 in assay [2]; 0.119 in assay [3]; -0.266 in assay [4]; 0.143 in assay [5]; -0.0186 in [6]. For the same sequence, the PBM binding z-score in assay [7] is 0.636; in [8], 0.361; in [9] it was -0.291; in [10] it was -0.0665.
Regarding TCTGCTAGGTCAACGATGGTCAGCAAATCTGCTA, the PBM binding z-score is 3.33 in [1]; 2.48 in assay [2]; -0.168 in assay [3]; 1.69 in assay [4]; -0.321 in [5]; 3.27 in assay [6]. In addition, the PBM binding z-score in [7] worked out at 2.79; in [8], 3.15; in [9], 2.13; in assay [10], 2.56.
Turning to TGAATTAGGTTATAAGATCAGGGAACGTTGCAAA, the PBM binding z-score in assay [1] is 0.295; in assay [2] it was 0.216; in assay [3] it was -0.00025; in assay [4] it was 0.474; in assay [5], 0.221; in [6], 1.97. Moreover, the PBM binding z-score in [7] is 2.18; in assay [8], 3.06; in assay [9], 1.96; in assay [10], 2.45.
Regarding CCGACTGGGGCAGAGGTTACCATACTCAGTACGA, the PBM binding z-score in assay [1] is 0.287; in assay [2] it was 0.761; in assay [3], -0.0955; in assay [4] it was 1.34; in assay [5] it was -1.08; in assay [6] it was 3.62. The PBM binding z-score in assay [7] was 8.22; in assay [8], 7.57; in [9], 6.11; in assay [10], 7.57.
For the sequence TCTGCTAGGTCACCGATGGTCAGCTAATCTGCTA, the PBM binding z-score in assay [1] was 3.75; in [2], 3.3; in assay [3] it was -0.47; in [4], 2.07; in assay [5] it was -0.343; in [6], 3.82. In addition, the PBM binding z-score in assay [7] was found to be 3.64; in [8], 4.04; in [9] it was 2.09; in [10], 3.11.
As to GCAGACAGGTGAAAAGCAGGTAACTCAGGGTGGC, the PBM binding z-score is -0.224 in assay [1]; -0.0671 in assay [2]; -0.495 in assay [3]; -0.319 in assay [4]; -0.696 in assay [5]; 0.507 in assay [6]. In addition, the PBM binding z-score in assay [7] is 0.376; in [8], 0.014; in assay [9], -0.488; in assay [10] it was -0.253.
Take CGTCCAAGGTCAAACGTCAGTGAAGAGATGACGG: the PBM binding z-score was 7.81 in assay [1]; 5.85 in assay [2]; 1.39 in assay [3]; 4.54 in assay [4]; 1.77 in assay [5]; 6.06 in assay [6]. In addition, the PBM binding z-score in [7] amounted to 5.95; in assay [8], 6.15; in assay [9] it was 3.64; in assay [10] it was 5.2.
Turning to TCTAGCAGGCCAGAGGGTCACTCGAGAGGTACGG, the PBM binding z-score in assay [1] was 0.927; in [2], 0.659; in assay [3], -0.59; in assay [4], 0.806; in assay [5], -1.36; in [6], 2.11. The PBM binding z-score in assay [7] worked out at 1.36; in [8], 2.59; in [9], 1.79; in assay [10], 2.52.
Turning to ATCTCTAGGTAAAAGTCCAGTGAATCCCGAGGAT, the PBM binding z-score in assay [1] is 0.192; in assay [2], 0.0512; in assay [3], -0.0646; in assay [4], -0.297; in assay [5] it was 0.61; in assay [6], 0.598. Besides, the PBM binding z-score in assay [7] is 1.24; in assay [8] it was 3.02; in assay [9], 1.28; in [10], 2.94.

(Values after the supplement of paper PMC6555819.)
